The text below walks through data of PubChem BioAssay AID2314 (National Center for Advancing Translational Sciences (NCATS), 2010).

In all, about 300,000 compounds went through this assay and about 37,000 (12%) were called active. The sample holds actives, similar compounds and a random draw of the others, so the mix is not that of the screen. Values without a mark were called inactive. Cut-off read from the data, not from the text of the source: active = max response mostly above about 13% (no sharp cut-off); inactive = mostly below about 14%.

The experiment is described as follows: Cycloheximide Counterscreen for Small Molecule Inhibitors of Shiga Toxin. Note: read at 38.3 µM for the half of the compounds with a filed dose; 0% is about no effect. Conditions: cell reporter, cycloheximide protein synthesis inhibition counterscreen; stronger effect = higher value.
In the case of `CCC(=O)Nc1ccc2nc(C)n(Cc3ccccc3Cl)c(=O)c2c1`, the max response is -0.377%.

As to `COc1ccc(CNC(=O)CN(Cc2ccccc2Cl)C(=O)c2csnn2)cc1`, the max response was -2.08%.

As for `COc1ccc2oc(=O)c(C(=O)N3CCCC3)cc2c1`, the max response is -2.74%.

In the case of `Cc1ccc(S(=O)(=O)CC(=O)NC(C)c2ccccc2)cc1` (stereo not given), the max response was -0.898%.

As for `O=C(NNC1CC(=O)N(c2cccc(Cl)c2)C1=O)c1cccnc1` (stereo not given), the max response is 0.896%.

Turning to `CC1CCN(C(=O)CCNC(=O)c2ccccc2)CC1`, the max response is 31.5% (active).

On to `Cn1c(SCC(=O)NC2CCCCC2)nnc1-c1cc2ccccc2o1`, for which the max response is 10.2%.

With `CCOC(=O)C(NC(C)=O)C(=O)Nc1ccc(OC)cc1` (stereo not given), the max response is -2.02%.

As for `O=C(CSC(=S)N1CCCCC1)c1c(F)cccc1F`, the max response is 42.5% (active).

As to `Cc1cccc(NC(=S)NCCc2ccc(F)cc2)c1C`, the max response is 6.6%.

For the molecule `CCCCCC(=O)Nc1ccc(C(=O)N/N=C/c2ccc([N+](=O)[O-])cc2)cc1`, the max response was -2.53%.

For `COc1ccc(S(=O)(=O)NC(C)C(=O)NCc2ccncc2)cc1Cl` (stereo not given), the max response was -5.01%.

With `CCc1nc(N2CCN(C(C)=O)CC2)c2c3c(sc2n1)CCCC3`, the max response was 1.8%.

Consider `FC(F)(F)c1nnc2c3ccccc3c(Cl)nn12`, for which the max response is -3.49%.

On to `COc1cccc(N(C(=O)CNC(=O)c2ccco2)C(C(=O)NC2CCCCC2)c2cccnc2)c1` (stereo not given), for which the max response is -2.98%.

On to `COc1ccc(OCC(=O)Nc2nnc(-c3ccco3)s2)cc1`, for which the max response was -4.11%.

Turning to `Cc1ccc2c(cnn2C(=O)CCC(=O)NC2CCCC2)c1`, the max response is 1.35%.

In the case of `Cc1cccc(Nc2ccccc2C(=O)NCc2ccco2)c1C`, the max response was -4.07%.

For `O=S(=O)(Nc1ccc2nc(-c3ccco3)[nH]c2c1)c1ccccc1`, the max response was 33.7% (active).

As to `Cc1cc(/C=C2/SC(=O)N(CC(=O)OC(C)C)C2=O)c(C)n1C`, the max response is 44% (active).

As for `O=C(O)/C=C/c1ccc2c(c1)OCCO2`, the max response was 5.58%.

Regarding `N[C@@H](Cc1ccccc1)C(=O)N1CCC(C(=O)NCC(=O)Nc2ccc(F)cc2)CC1`, the max response was 10.8%.

Turning to `COc1ccc(S(=O)(=O)NCCOc2ccccc2)cc1F`, the max response was -4.53%.

As for `CCCCCCSc1nsc(N)n1`, the max response was 23.1% (active).

Turning to `COCCN1C(=O)C(=O)/C(=C(/O)c2ccc(S(=O)(=O)N3CCOCC3)cc2)C1c1ccc(O)c(OC)c1` (stereo not given), the max response was -5.59%.

On to `CN(C)CCCN(C(=O)COc1ccccc1)c1nc2c(Cl)cccc2s1`, for which the max response was -4.5%.

As for `Cc1cc(C)cc(NC(=O)C2CCCN2S(=O)(=O)c2cccc3cccnc23)c1` (stereo not given), the max response is 0.222%.

On to `CC(=O)c1c(C)[nH]c(C(=O)Nc2cc(S(=O)(=O)N(C)C)ccc2C)c1C`, for which the max response is 6.78%.

With `CC(C)(CNC(=O)c1ccc(Cl)c(S(=O)(=O)N2CCc3ccccc3C2)c1)N1CCOCC1`, the max response is -3.28%.

Take `C=CCN1C(=O)C(O)(CC(=O)c2ccccn2)c2ccccc21` (stereo not given): the max response was -4.4%.

With `CCOc1ccc(-n2c(SCC(=O)Nc3ccc(OC)cc3)nc3sc4c(c3c2=O)CCN(C)C4)cc1`, the max response was -3.77%.

With `C/C(=N\NC(=O)Cc1ccc(Cl)cc1)c1ccccn1`, the max response is -1.28%.

Take `CCC(=O)Nc1ccc(C(=O)Nc2cccc(OC)c2)cc1`: the max response is 37.4% (active).

On to `CCO[C@H]1OC(C(=O)N2CCCCCCC2)=C[C@@H](c2ccc(C(F)(F)F)cc2)[C@@H]1CCCO`, for which the max response is -3.3%.

Regarding `O=C1C(=O)N(c2ccccc2)c2ccccc21`, the max response is -2.88%.

Regarding `O=C(CN1CCCC1)Nc1sc2c(c1C(=O)Nc1ccccc1)CCCC2`, the max response is 0.772%.

Turning to `CNC(=O)n1ccc(C(=O)N2CCCCC2)n1`, the max response is 1.48%.

Turning to `Cn1c(CN2CCOCC2)nc2cc(NC(=O)c3ccc(Cl)cc3)ccc21`, the max response was 32.5% (active).

For `Cn1c(=N)n(CC(O)c2ccccc2)c2ccccc21` (stereo not given), the max response was 70.1% (active).

On to `COc1cccc(NC(=O)c2nn(-c3ccc(OC)cc3OC)c(=O)c3ccccc23)c1`, for which the max response is -9.73%.

For `COc1cccc(/C=C/c2ccc3ccccc3n2)c1OC(C)=O`, the max response is 28.2% (active).

For `NC(=O)c1c(NC(=O)CSc2nc(N)cc(=O)[nH]2)sc2c1CCCC2`, the max response is -0.688%.

In the case of `C=CCN(CC=C)C(=O)COC(=O)c1n[nH]c2ccccc12`, the max response was -0.5%.

As to `COc1ccccc1OCC(=O)O/N=C(\N)c1ccccn1`, the max response was 46.9% (active).

For `COc1ccc(CNC(=O)[C@H](Cc2c[nH]c3ccccc23)NC(C)=O)cc1OC`, the max response is -3.86%.

For the molecule `COCCN1C(=O)C(=O)/C(=C(/O)c2ccc(S(=O)(=O)N3CCOCC3)cc2)C1c1ccc(OC)c(OC)c1` (stereo not given), the max response was -0.449%.

With `O=C1N=C(N2CCOCC2)S/C1=C\C=C/c1ccccc1`, the max response was 44.4% (active).

For the molecule `Cc1cc(C)c(S(=O)(=O)N(C)CC(=O)NCC2CCCO2)c(C)c1` (stereo not given), the max response was -2.82%.

With `Cc1cc(S(=O)(=O)c2cc3ccc(O)c(C)c3oc2=O)ccc1F`, the max response was -4.92%.

Consider `O=C(Nc1nnc(S(=O)(=O)N2CCOCC2)s1)c1cccc(Br)c1`, for which the max response was 7.79%.

For `CC1CCN(C(=O)c2ccc(CSc3ccc(Cl)cc3)cc2)CC1`, the max response was -3.83%.

`COc1ccc(CCn2c(=N)c(C(=O)NCC3CCCO3)cc3c(=O)n4cccc(C)c4nc32)cc1OC` (stereo not given): the max response is -4.64%.

Regarding `CC1CCCCN1C(=O)Cn1c(=O)oc2cc(S(=O)(=O)N3CCCCC3)ccc21` (stereo not given), the max response was -1.34%.

Regarding `Cc1cccc(CN2CCC(n3nccc3NC(=O)c3ccccc3C)CC2)n1`, the max response is 2.27%.

Turning to `CN(Cc1ccccc1)C(=O)C(=O)c1cn(CC(=O)N2CCCC2)c2ccccc12`, the max response is -3.43%.

As to `COc1ccc(C(=O)CCC(=O)Nc2cccnc2)c(OC)c1`, the max response is -5.23%.

On to `COCCNC(=O)c1ccccc1-c1nc(-c2ccccc2Cl)no1`, for which the max response is 28.8%.

Turning to `CCC(C)(C)c1ccc(OCC(=O)N(C)C)c(C(C)(C)CC)c1`, the max response is -3.16%.

As for `COc1ccc(-c2cc(=O)oc3cc(OC(C)C(=O)Nc4ccc(CN5CCOCC5)cc4)ccc23)cc1` (stereo not given), the max response was -4.69%.

Consider `CC(=O)Nc1ccc(S(=O)(=O)N2CCN(CCCOc3cc(C)ccc3C)CC2)cc1`, for which the max response is -1.97%.
